From the supplement of paper PMC6555819

Tests used:
Assay in all cases: PBM binding z-score (relative to random genomic background probes); higher = stronger binding; sequences stand for … in GC…GCGATTGACAGCGTAGAATGAAGG
[1] = tested on: FXR:RXRa (NR concentration 270 nM, RXRa partner concentration 90 nM)
In short: (§1)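 Each nuclear receptor dimer, without ligand, was incubated for 1 h on custom Agilent 4×180K protein-binding microarrays. Binding was detected with antibodies against each partner (one per run), and scanned fluorescence was regression-normalized. The binding z-scores are referenced to random human genomic background probes.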

[2] = tested on: LXRa:RXRa (NR concentration 270 nM, RXRa partner concentration 90 nM)
In short: as §1

[3] = tested on: LXRa homodimer (NR concentration 270 nM)
In short: as §1

[4] = tested on: LXRb:RXRa (NR concentration 270 nM, RXRa partner concentration 90 nM)
In short: as §1

[5] = tested on: LXRb homodimer (NR concentration 270 nM)
In short: as §1

[6] = tested on: PPARa:RXRa (NR concentration 270 nM, RXRa partner concentration 90 nM)
In short: as §1

[7] = tested on: PPARg:RXRa (NR concentration 180 nM, RXRa partner concentration 90 nM)
In short: as §1

[8] = tested on: PPARg:RXRa 270nM:90nM, anti-RXR (NR concentration 270 nM, RXRa partner concentration 90 nM)
In short: as §1

[9] = tested on: PPARg:RXRa 30nM:10nM, anti-RXR (NR concentration 30 nM, RXRa partner concentration 10 nM)
In short: as §1

[10] = tested on: PPARg:RXRa 90nM:30nM, anti-RXR (NR concentration 90 nM, RXRa partner concentration 30 nM)
In short: as §1

Sequence | PBM binding z-score [1] | PBM binding z-score [2] | PBM binding z-score [3] | PBM binding z-score [4] | PBM binding z-score [5] | PBM binding z-score [6] | PBM binding z-score [7] | PBM binding z-score [8] | PBM binding z-score [9] | PBM binding z-score [10]
CCTACTGGGTCAAAAAGGTCATTGATGCCGATAA | 5.59 | 5.57 | 4.15 | 5.29 | 1.01 | 5.73 | 7 | 6.52 | 4.03 | 5.73
AGACCGAGGGCACGCTGAGTTGATAGCAGAGTAG | 0.748 | 0.67 | -0.437 | 0.0788 | -0.999 | 1.56 | 0.962 | 0.775 | -0.337 | 0.0427
ACTAGCAGGCCAAGGGTCGCTCAAGATTAGTCCG | -0.247 | 0.0805 | -0.567 | 0.0881 | -0.965 | 2.36 | 4.99 | 6.2 | 3.7 | 5.95
TTACCAAGGTGAGCTGAGGTCGTTTATCCAACTC | 2.17 | 1.37 | -0.142 | 0.978 | -0.227 | 1.61 | -0.0022 | 0.829 | -0.0958 | 0.644
CAAACTAGGACACCGGAAGGTCAAAGTCCGCATG | 3.19 | 3.23 | 3.38 | 3.19 | 0.695 | 4.46 | 4.72 | 4.54 | 1.9 | 3.7
ACTATTAGTTGAGACGAGTGCAACCGATAGGTTG | -0.26 | -0.238 | -0.221 | -0.356 | -0.0624 | -0.254 | 0.511 | 0.0303 | -0.299 | -0.303
CCTACTGGGCCATTCAGAAGTCATTGATCATATG | -0.391 | -0.415 | -0.186 | -0.497 | -0.171 | 0.968 | 0.302 | 0.341 | -0.166 | -0.00895
TCTTGTAGATCAATAGAGGTTAAGAAAGTGCGCT | 0.723 | 3.4 | 0.589 | 1.83 | -0.158 | 1.8 | -0.124 | 1.46 | 2.83 | 2.18
CCTGCTAGGTCATTGTCAGCTAATCTACAGTATG | 3.88 | 2.99 | 0.878 | 1.84 | 0.257 | 2.94 | 1.29 | 2.14 | 0.169 | 1.22
CGAACTAGGTCATCCAGGACAGTGACTACATTGA | 4.72 | 2.67 | 0.428 | 1.91 | -0.136 | 4.84 | 7.74 | 6.43 | 3.94 | 6.21
AGTCAAAGTACATCTAGGTAACGTAAGATATGCT | -0.254 | -0.258 | -0.145 | -0.0982 | -0.223 | 0.359 | 1.35 | 0.631 | 0.46 | 0.326
GCGACTGGGGCATCAGCAGGTTTCCATAACTTAA | -0.587 | -0.452 | -0.461 | 0.112 | -0.629 | 0.353 | 0.32 | 0.386 | -0.554 | -0.228
ACTCTGAGGACAAAGGTCAGAGCTACGCCAGTGA | 4.52 | 4.08 | 1.44 | 3.34 | 0.531 | 4.76 | 7.44 | 7 | 5.4 | 6.74
GGAACGAGAGCAAGTTGATAGCAGAGTTTGATGG | -0.63 | -0.766 | -0.719 | -0.852 | -1.03 | -0.523 | 0.39 | -0.573 | -0.225 | -0.721
CCTACTGGGCCACGAAAGGTCATGGATTCAGTGA | 3.62 | 5.06 | 3.79 | 4.07 | 0.209 | 4.97 | 4.97 | 5.27 | 2.28 | 4.77
GCTATTAGTTGAAAGGGCAACCGGATGATTCTCG | 0.785 | 0.839 | 0.362 | 0.759 | -0.334 | 2.31 | 2.78 | 4.56 | 2.87 | 4.49
CGAACTAGGTCATTCACAGGACAGTGAATAGTAA | 4.72 | 3.19 | 0.593 | 2.48 | 0.493 | 4.67 | 7.34 | 6.26 | 3.72 | 5.9
GCTGCTAGGTCAGCTGATGGTCAGCTAAAGCTCG | 1.21 | 0.513 | -0.477 | 0.0658 | -1.13 | 1.58 | 0.146 | 1.01 | -0.292 | 0.544
AGACAAAGTTCACTAGGTAACGTAAGATTCAGCT | 5.15 | 4.98 | 2.65 | 3.12 | 1.08 | 4.76 | 6 | 5.55 | 2.55 | 4.7
GCTAGGAGGACAAGGTCAGAGCTTTGTCCGTAGA | 1.46 | 1.37 | -0.572 | 0.865 | -0.916 | 2.36 | 0.985 | 1.44 | -0.224 | 0.93
GCTTACGGGTCAAAGGCTATAGCATGAATAGAAT | 5.51 | 3.89 | 0.00427 | 3.82 | 0.0561 | 6.01 | 7.81 | 6.86 | 5.03 | 6.55
CCTACTGGGCCAAACAGGTCATTGATGCCGATAA | 0.606 | 0.905 | 0.657 | 1.55 | -0.709 | 2.56 | 1.79 | 2.18 | 0.412 | 1.43
TCGAGAAGGTTACCAATGGGGCATTCAGCTTTCT | 0.688 | 2.9 | -0.534 | 1.76 | -0.525 | 2.11 | 0.146 | 1.49 | 2 | 1.69
GTACCAAGGTGAAAAGGTCGTTGATGAGTAGGCG | 2.32 | 1.94 | 0.42 | 1.99 | -0.22 | 3.63 | 2.62 | 3.36 | 1.38 | 2.94
